# Measured values as given in the supplement of paper PMC3334620.
# Whole data set: some 33,000 sequences, median “E-score (-0.5 to 0.5)” near -0.04, cut for the highest 2% near 0.36. Many of the other results were omitted from the sample, so the highest values are more common in it than they were.
# Biological target: T1, Hmlalpha2 (UniProt P0CY09)
# T1 sequence: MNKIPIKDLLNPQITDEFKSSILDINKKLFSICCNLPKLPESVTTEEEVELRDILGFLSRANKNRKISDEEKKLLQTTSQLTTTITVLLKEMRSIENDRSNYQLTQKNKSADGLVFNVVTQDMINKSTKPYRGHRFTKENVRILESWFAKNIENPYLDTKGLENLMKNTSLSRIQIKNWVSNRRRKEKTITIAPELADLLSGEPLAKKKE
# Assay: PBM E-score (8-mer binding enrichment) (E-score (-0.5 to 0.5)); higher = stronger / more preferred TF binding
# Conditions: protein concentration: 200 nM; construct: GST-full length
# Method: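 Universal 'all 10-mer' protein binding microarrays (Agilent AMADID 015681) probed with GST-tagged S. cerevisiae TFs (full-length or DBD) made by in vitro transcription/translation (PURExpress), about 100-200 nM. Bound TF was detected with fluorescent anti-GST. Each ungapped 8-mer (which stands for itself and its reverse complement) is scored by the PBM enrichment score (E-score), a modified Wilcoxon-Mann-Whitney statistic from -0.5 to +0.5, computed with the Universal PBM Analysis Suite. Scale: above 0.35 generally sequence-specific binding.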
row,Sequence,PBM E-score
1,GACTACTC,-0.0288
2,AATTTCAC,0.0769
3,CAGTGTGG,-0.13
4,ATGCGAAT,-0.0339
5,AGACACAA,0.172
6,ACATGGGC,0.342
7,TATCTGGA,-0.16
8,CGGTGGAG,-0.362
9,GCATGACA,0.188
10,GAATGTCA,0.0786
11,GTAACACA,0.324
12,ATTACGTC,0.321
13,CTAGTTCA,0.0551
14,ATTCTACA,0.371
15,TGTTTAAA,0.34
16,TAAACATA,0.416
17,GTGTTAAA,0.462
18,AATACGTG,0.383
19,GCGTGTGA,0.284
20,GGCGTTAA,0.216
21,ACTACCGA,-0.12
22,GCGATTAC,0.275
23,ACACATAA,0.364
24,CCGGTGCC,-0.378
25,TATTAAAA,0.24

row,Sequence,PBM E-score
1,CCACTAGC,-0.111
2,GCGATGAA,0.0458
3,CGGGAAGC,-0.026
4,CTCCCTCC,-0.389
5,GAGTAGAC,-0.0398
6,GCGTATAC,0.371
7,CAGTGTAC,0.154
8,AAGTTAAT,0.187
9,TCTACACA,0.445
10,CTCTACGC,0.0772
11,ACGTGTCT,0.193
12,AACATCTG,0.128
13,CGCGTATA,0.372
14,CCAGGACG,0.0263
15,CGCACCGC,-0.177
16,CACGTGTA,0.444
17,CCAGGAGG,-0.191
18,CAGCATTA,0.109
19,GGTTGAAA,-0.0197
20,AGTATGTA,0.394
21,AAACACAA,0.322
22,GCTTCAAC,0.0375
23,CCTAAGAG,-0.136
24,ATCGTGTG,0.313
25,CGCGTAAC,0.342

row,Sequence,PBM E-score
1,AAACATAT,0.311
2,AATCTCCA,0.042
3,ACGAGCCA,0.0562
4,GTTGCACA,0.0871
5,AAGAACTG,-0.178
6,TACGCGGA,0.312
7,AATTCTGC,-0.061
8,CCTGTGTA,0.43
9,GCTTGTTA,0.286
10,GATTTTGA,0.12
11,CGTGCAAA,0.172
12,TAAACGGA,0.0215
13,CAGTGTAG,0.243
14,CGCCACAG,-0.0887
15,AAGTAATG,0.196
16,CTCTACAG,0.0676
17,CATGTAAC,0.456
18,CCAAGCAG,-0.127
19,CTTTGGTC,-0.0966
20,ACGTAAAG,0.372
21,CGTTGTAA,0.368
22,CTATGCTC,-0.27
23,ACATGACA,0.412
24,AGTCTGCC,-0.184
25,TCGGAGCA,-0.279

row,Sequence,PBM E-score
1,CTGTAATC,0.243
2,GAAGGCCA,-0.38
3,TCCTATCA,-0.172
4,ATTGCCCC,-0.315
5,ATGTAGTC,0.37
6,ACGTAATG,0.408
7,GCACGATA,0.154
8,CCGCTCTC,-0.296
9,ACACACGC,0.288
10,ACTGTGTG,0.128
11,CAGTTCTC,-0.179
12,TAACGCCA,0.0809
13,GCATAGCC,-0.0671
14,ATGTTTTA,0.422
15,AACAGGTG,0.184
16,GGGGCCTA,-0.31
17,GCGCCAAC,-0.0446
18,AATTACAG,0.307
19,CAGTTTGC,-0.118
20,AGGTTATA,0.0651
21,ATGTTTTC,0.421
22,TGTACACA,0.418
23,CTGCGAAA,0.0491
24,GCATGTCA,0.36
25,GCGCGTAC,0.225

row,Sequence,PBM E-score
1,AAACGACT,-0.0906
2,GCCTGTTA,0.139
3,TGTGTTAA,0.471
4,CATAACAC,0.397
5,GTGTTGAA,0.398
6,GAGCTACC,-0.059
7,TCACGACA,0.116
8,GACATGCC,0.212
9,GGTATGCA,-0.0286
10,AAATGTAG,0.113
11,GCTGTACA,0.154
12,ATACTATC,0.0717
13,AGGTAATG,0.226
14,AAACGTAT,0.278
15,CACGCGTA,0.277
16,AGGCTGCC,-0.401
17,AATTACGG,-0.0144
18,ACATATGC,0.123
19,AATACACA,0.467
20,GTATGCCA,-0.254
21,CAATACAC,0.431
22,CCGGGCAG,-0.165
23,CCATGTTA,0.458
24,AACCATGC,-0.0458
25,TACGTCGA,0.0708

row,Sequence,PBM E-score
1,CCAAGTCC,-0.309
2,AACGAAGT,0.0804
3,TATAAACA,0.358
4,AGGTAAAC,0.26
5,ATTAAACA,0.322
6,TCCTACCA,-0.318
7,AGTAATAC,0.211
8,AACATAAC,0.403
9,CCATGAGG,-0.313
10,ACGTGTGC,0.172
11,ACCAGAGA,-0.144
12,CTATTACC,-0.0498
13,CAAGTACA,0.266
14,TCCAACAA,0.264
15,GTGTGTAA,0.465
16,CGAGAAAG,-0.0529
17,ACAGTAGC,-0.0946
18,ATCATGTC,0.351
19,GTTTGACA,0.303
20,ACAGTAAG,0.064
21,CCTCAGCG,-0.255
22,ACGTGTTA,0.45
23,ACATAACT,0.325
24,ACAACTCA,0.194
25,CCTGTAAA,0.328

row,Sequence,PBM E-score
1,ATGTGTCA,0.261
2,TAAGCGAA,0.122
3,TTACAAAA,0.266
4,GGCTTATA,-0.0133
5,CCCAAACG,-0.123
6,AATCATGT,0.409
7,AGTGTTTA,0.299
8,GCGCCAGA,-0.138
9,GGTAAGAA,-0.0659
10,GATCTTTA,0.131
11,CCAAAAGG,-0.136
12,CTACACTA,0.208
13,CTGTTGTA,0.253
14,TGATTAAA,0.133
15,AGTACACT,0.074
16,ACACGCCT,0.374
17,CACCGACG,0.00164
18,AGTATGTG,0.115
19,AATCCTTG,0.103
20,ACACGACT,0.391
21,TGTAGAAA,0.429
22,ATTGTGTG,0.112
